# In PubChem BioAssay:
# Calls of active or inactive are those of the source.
# What was measured:
# [1] = system: Plasmodium falciparum Sir2 (PF13_0152, Sir2A); test: Plasmodium falciparum Sir2A binding compounds – biochemical, small-molecule microarray, 635 nm fluorescence, primary screen (AID 1098); conditions: fluorescence 635 nm, higher = more signal;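 further: score merges spot fluorescence intensity with its signal-to-noise ratio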
# [2] = probe aDKK1 binding to arrayed compounds – biochemical, biotinylated probe, 635/667 nm fluorescence, primary screen (AID 1099); conditions: small-molecule microarray, higher = more signal;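 further: score merges 667nm spot fluorescence with signal to noise across triplicate slides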
# [3] = probe aCHRDL2 binding to arrayed compounds – biochemical, biotinylated probe, 635/667 nm fluorescence, primary screen (AID 1100); conditions: small-molecule microarray, higher = more signal
# [4] = change in splice reporter luminescence, either direction, cell-based, HEK293, spliceosome inhibition project, primary screen (AID 1101); conditions: HEK293 splicing luciferase reporter, 24 h, higher = more signal, called active from +8 up or from −8 down;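 further: HEK293 cells carrying a splicing-competent luciferase reporter gene; test concentration not given here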
# [5] = biological target: Fibroblast growth factor 10 (Homo sapiens) (UniProt O15520); test: compounds binding fibroblast growth factor 10 – biochemical, small-molecule microarray, 635 nm fluorescence, primary screen (AID 1102); conditions: FGF10 binding, fluorescence 635 nm, higher = more signal
# [6] = system: glycogen synthase kinase-3 (GSK3A per assay name; protocol says GSK3B); test: compounds binding glycogen synthase kinase-3 – biochemical, small-molecule microarray, 635 nm fluorescence, GSK3A, primary screen (AID 1103); conditions: fluorescence 635 nm, higher = more signal; further: the record names both GSK3A and GSK3B
# [7] = biological target: Epidermal growth factor receptor (Homo sapiens) (UniProt P00533); test: compounds binding epidermal growth factor receptor – biochemical, small-molecule microarray, 635 nm fluorescence, primary screen (AID 1104); conditions: EGFR binding, higher = more signal;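 further: score merges 667 nm emission intensity with spot signal to noise over triplicate slides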
# [8] = biological target: Follistatin-related protein 3 (Homo sapiens) (UniProt O95633); test: compounds binding follistatin-related protein 3 – biochemical, small-molecule microarray, 635 nm fluorescence, primary screen (AID 1105); conditions: FSTL3 binding, higher = more signal;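 further: score merges emission near 667 nm and signal to noise per printed spot across three slides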
# [9] = biological target: Dickkopf-related protein 1 (Homo sapiens) (UniProt O94907); test: small molecules binding DKK1 protein – biochemical, small-molecule microarray, 635 nm fluorescence scan, primary screen (AID 1106); conditions: higher = more signal;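 further: score merges emission near 667 nm with signal to noise over three replicate slides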
# [10] = system: Inhibin beta A chain (activin A); test: small molecules binding activin A – biochemical, small-molecule microarray, 635 nm fluorescence scan, primary screen (AID 1107); conditions: INHBA, higher = more signal;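 further: mouse activin A protein probed at 4.33 µg/mL on printed slides; score merges bound-protein fluorescence near 667 nm with spot signal-to-noise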
# [11] = system: Human papillomavirus type 1a protein E7 (residues 44-93); test: small molecules binding HPV E7 44-93 – biochemical, small-molecule microarray, residues 44-93, 635 nm fluorescence, primary screen (AID 1108); conditions: fluorescence 635 nm, higher = more signal;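 further: E7 fragment applied at 1 µg/mL in TBST for 1 h at 4 C; score combines spot fluorescence with its signal to noise ratio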
# [12] = hepatitis C replication reporter changes, two-sided – Huh7 cells, luciferase reporter, HCV replication inhibitor project, primary screen (AID 1109); conditions: Huh7 HCV replicon luciferase reporter, 48 h; higher = more signal;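 further: huh7 hepatoma cells harbouring a luciferase neomycin HCV replicon reporter; luciferase luminescence as measure of HCV replicon replication; test concentration not given here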
# [13] = biological target: Left-right determination factor 2 (Homo sapiens) (UniProt O00292); test: small molecules binding LEFTY2 protein – biochemical, small-molecule microarray, 635 nm fluorescence scan, primary screen (AID 1110); conditions: higher = more signal
# [14] = biological target: Calmodulin-1 (Homo sapiens) (UniProt P0DP23); test: small molecules binding calmodulin-1 with EGTA – biochemical, small-molecule microarray, Cy5-labelled CALM1, profiling panel (AID 1111); conditions: Cy5-CALM1 binding fluorescence, higher = more signal;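 further: labelled calmodulin applied in Tris saline Tween buffer holding calcium plus EGTA and DTT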
# [15] = biological target: Calmodulin-1 (Homo sapiens) (UniProt P0DP23); test: small molecules binding Ca-loaded calmodulin-1 – biochemical, small-molecule microarray, Cy5-labelled CALM1, plus calcium, artefact control for SMM control-protein annotation, profiling panel (AID 1112); conditions: Cy5-CALM1 binding fluorescence, higher = more signal;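 further: score merges spot fluorescence with signal to noise from triplicate slides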
# [16] = probe aWnt5a binding to arrayed compounds – biochemical, biotinylated probe, 635/667 nm fluorescence, primary screen (AID 1113); conditions: small-molecule microarray, higher = more signal;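 further: score merges 667 nm fluorescence intensity with signal-to-noise per printed feature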
# [17] = probe aShh binding to arrayed compounds – biochemical, biotinylated probe, 635/667 nm fluorescence, primary screen (AID 1114); conditions: small-molecule microarray, higher = more signal;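 further: probe is biotin-labelled aShh protein from a stem cell growth factor screen; measures binding of labelled protein to compounds printed on the slide; score merges feature fluorescence at 667 nm with signal-to-noise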
# [18] = probe aNog binding to arrayed compounds – biochemical, biotinylated probe, 635/667 nm fluorescence, primary screen (AID 1115); conditions: small-molecule microarray, higher = more signal;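 further: probe is biotinylated aNog protein used at 0.15 µg/mL for 1 h at 4 C; z-score combines 667 nm fluorescence of each spot with its signal to noise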
# [19] = biological target: Torsin-1A-interacting protein 1 (Homo sapiens) (UniProt Q5JTV8); test: compound microarray binding of lysate hLAP1 – cell lysate, small-molecule microarray, COS7 lysate, 635/667 nm fluorescence, primary screen (AID 1116); conditions: 635 nm fluorescence, higher = more signal
# [20] = biological target: Alpha-bungarotoxin (Bungarus multicinctus) (UniProt P60615); test: compounds binding labelled alpha-BTX control protein – biochemical, small-molecule microarray, Alexa647 label, 635/667 nm fluorescence, artefact control for SMM control protein annotation, profiling panel (AID 1117); conditions: alpha-BTX-A647 binding fluorescence, higher = more signal
# Chain of Alpha-bungarotoxin (Bungarus multicinctus) (P60615 whole entry, looked up): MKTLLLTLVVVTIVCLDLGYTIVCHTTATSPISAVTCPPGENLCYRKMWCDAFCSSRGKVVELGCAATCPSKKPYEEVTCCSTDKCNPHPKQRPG
# Chain of Dickkopf-related protein 1 (Homo sapiens) (O94907 whole entry, looked up): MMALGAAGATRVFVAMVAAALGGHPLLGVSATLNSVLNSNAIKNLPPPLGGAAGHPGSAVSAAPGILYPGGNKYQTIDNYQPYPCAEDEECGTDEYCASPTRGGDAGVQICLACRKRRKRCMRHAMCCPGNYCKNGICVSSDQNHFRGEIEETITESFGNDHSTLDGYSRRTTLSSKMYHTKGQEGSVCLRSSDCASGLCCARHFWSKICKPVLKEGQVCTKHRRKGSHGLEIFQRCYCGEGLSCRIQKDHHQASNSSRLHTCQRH
# Chain of Epidermal growth factor receptor (Homo sapiens) (P00533 whole entry, looked up): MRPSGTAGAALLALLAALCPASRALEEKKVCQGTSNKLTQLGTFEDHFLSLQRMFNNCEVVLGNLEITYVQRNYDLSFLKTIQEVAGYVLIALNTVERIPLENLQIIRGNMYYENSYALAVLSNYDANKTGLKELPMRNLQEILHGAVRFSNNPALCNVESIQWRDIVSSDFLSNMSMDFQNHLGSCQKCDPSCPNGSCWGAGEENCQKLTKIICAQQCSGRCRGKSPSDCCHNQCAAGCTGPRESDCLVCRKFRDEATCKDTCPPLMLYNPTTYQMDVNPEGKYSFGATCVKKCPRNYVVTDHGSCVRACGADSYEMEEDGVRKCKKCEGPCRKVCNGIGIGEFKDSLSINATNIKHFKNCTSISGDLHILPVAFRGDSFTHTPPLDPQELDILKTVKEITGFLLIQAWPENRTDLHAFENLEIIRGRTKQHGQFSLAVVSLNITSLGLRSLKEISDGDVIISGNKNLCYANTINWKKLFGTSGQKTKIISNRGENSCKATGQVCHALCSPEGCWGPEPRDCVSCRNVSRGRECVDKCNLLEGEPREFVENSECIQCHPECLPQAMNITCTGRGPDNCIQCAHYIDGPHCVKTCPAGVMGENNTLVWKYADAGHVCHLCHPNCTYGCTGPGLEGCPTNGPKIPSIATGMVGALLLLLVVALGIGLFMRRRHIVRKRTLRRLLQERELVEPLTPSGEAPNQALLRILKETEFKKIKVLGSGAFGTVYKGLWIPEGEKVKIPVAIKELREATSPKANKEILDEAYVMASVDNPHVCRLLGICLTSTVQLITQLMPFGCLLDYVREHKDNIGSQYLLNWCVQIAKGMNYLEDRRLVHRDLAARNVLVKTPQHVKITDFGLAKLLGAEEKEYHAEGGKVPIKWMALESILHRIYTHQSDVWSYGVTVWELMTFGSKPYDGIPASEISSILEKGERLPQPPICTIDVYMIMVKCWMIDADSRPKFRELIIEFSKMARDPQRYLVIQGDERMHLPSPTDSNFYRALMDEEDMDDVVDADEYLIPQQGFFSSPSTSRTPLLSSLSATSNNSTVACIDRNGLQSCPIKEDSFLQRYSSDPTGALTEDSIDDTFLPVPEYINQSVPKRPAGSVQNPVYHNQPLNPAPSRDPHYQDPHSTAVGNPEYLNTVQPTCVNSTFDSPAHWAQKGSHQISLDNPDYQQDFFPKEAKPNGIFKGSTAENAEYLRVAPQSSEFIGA
# Chain of Fibroblast growth factor 10 (Homo sapiens) (O15520 whole entry, looked up): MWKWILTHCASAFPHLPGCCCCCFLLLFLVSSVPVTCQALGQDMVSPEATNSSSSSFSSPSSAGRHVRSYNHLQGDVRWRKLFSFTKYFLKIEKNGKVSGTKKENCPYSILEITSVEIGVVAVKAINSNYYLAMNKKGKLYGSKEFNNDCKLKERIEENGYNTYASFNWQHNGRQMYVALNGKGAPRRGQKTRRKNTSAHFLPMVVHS
# Chain of Left-right determination factor 2 (Homo sapiens) (O00292 whole entry, looked up): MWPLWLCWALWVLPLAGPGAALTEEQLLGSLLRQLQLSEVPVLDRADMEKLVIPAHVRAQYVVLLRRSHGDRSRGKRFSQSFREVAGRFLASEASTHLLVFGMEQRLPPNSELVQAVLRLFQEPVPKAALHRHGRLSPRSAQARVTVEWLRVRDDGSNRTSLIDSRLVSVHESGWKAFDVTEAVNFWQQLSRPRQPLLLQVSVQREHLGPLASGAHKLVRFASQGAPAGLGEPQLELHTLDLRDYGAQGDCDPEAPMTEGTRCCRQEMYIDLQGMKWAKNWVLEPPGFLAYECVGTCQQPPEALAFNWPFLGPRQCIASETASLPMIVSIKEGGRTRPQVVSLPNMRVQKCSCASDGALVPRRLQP
# Chain of Follistatin-related protein 3 (Homo sapiens) (O95633 whole entry, looked up): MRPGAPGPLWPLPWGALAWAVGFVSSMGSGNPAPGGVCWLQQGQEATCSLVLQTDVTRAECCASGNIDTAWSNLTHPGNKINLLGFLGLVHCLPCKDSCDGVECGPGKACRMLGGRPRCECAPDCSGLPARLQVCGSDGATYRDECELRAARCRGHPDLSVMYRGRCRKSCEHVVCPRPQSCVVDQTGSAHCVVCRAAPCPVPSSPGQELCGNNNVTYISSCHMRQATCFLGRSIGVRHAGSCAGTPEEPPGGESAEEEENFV
# Chain of Torsin-1A-interacting protein 1 (Homo sapiens) (Q5JTV8 whole entry, looked up): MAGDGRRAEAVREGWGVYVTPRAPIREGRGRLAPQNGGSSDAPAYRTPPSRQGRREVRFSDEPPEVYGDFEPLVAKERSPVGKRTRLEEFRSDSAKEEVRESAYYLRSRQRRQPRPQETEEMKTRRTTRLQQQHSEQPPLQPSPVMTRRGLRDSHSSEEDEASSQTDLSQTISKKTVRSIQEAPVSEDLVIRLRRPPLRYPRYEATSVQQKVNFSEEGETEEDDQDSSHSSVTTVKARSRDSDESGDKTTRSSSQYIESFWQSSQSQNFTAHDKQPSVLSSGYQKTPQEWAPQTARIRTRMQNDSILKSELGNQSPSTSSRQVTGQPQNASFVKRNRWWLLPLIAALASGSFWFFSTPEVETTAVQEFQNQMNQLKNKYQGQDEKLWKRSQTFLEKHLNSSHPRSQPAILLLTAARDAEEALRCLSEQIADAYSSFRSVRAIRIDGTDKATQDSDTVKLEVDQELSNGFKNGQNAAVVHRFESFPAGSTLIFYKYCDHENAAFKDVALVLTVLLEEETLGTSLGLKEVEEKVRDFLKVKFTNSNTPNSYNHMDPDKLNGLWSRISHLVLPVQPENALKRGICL
SMILES,composite z-score [1],composite z-score [2],composite z-score [3],z-score [4],composite z-score [5],composite z-score [6],composite z-score [7],composite z-score [8],composite z-score [9],composite z-score [10],composite z-score [11],z-score [12],composite z-score [13],composite z-score [14],composite z-score [15],composite z-score [16],composite z-score [17],composite z-score [18],composite z-score [19],composite z-score [20]
CCCC=C(CCC)[C@@H](NS(=O)(=O)c1cccs1)c1ccc(C(=O)OC)cc1,0.565,0.922,1.18,3.75 (inactive),0.77,1.19,-0.122,0.622,-0.569,-0.0034,1.37,-2.93,-0.452,1.6,0.85,0.105,0.605,1.41,0.554,1.24
COC(=O)[C@@]1(Cc2ccccc2)[C@H]2c3cc(C(=O)N4CCCC4)n(Cc4nc5ccccc5[nH]4)c3C[C@H]2CN1C(=O)c1ccccc1,0.844,1.1,1.36,-1.52 (inactive),0.0471,1.19,-0.361,1.09,-0.137,0.831,1.43,-1.89,-0.0838,2.55,1.53,0.0003,-0.2,2.15,2.53,0.442
CC(C)C(=C=CC[C@@H](O)c1ccccc1OCCO)CCO,0.116,-0.258,0.133,-0.0616 (inactive),1.36,0.0661,-0.195,0.0893,0.326,0.434,-0.79,-1.49,0.156,0.084,-0.21,-0.0836,-0.0471,-0.371,-0.549,0.606
CC1CC/C=C\[C@H]2OC34C=CCN(C(C)(C)C)C(=O)[C@H]3N(CCCCCCO)C(=O)[C@@H]4C2C(=O)O1 (stereo not given in full),2.05,-0.0908,0.416,-0.0517 (inactive),0.0444,-0.615,-0.777,-0.568,-0.957,1.13,-0.0409,-0.549,-1.06,-0.0234,0.725,-0.154,-0.0553,0.0511,0.656,-1.06
COc1ccc(CCN2C(=O)[C@@]3(Cc4ccccc42)c2ccccc2C(=O)N(Cc2ccccc2C(F)(F)F)[C@H]3c2ccc(CO)cc2)cc1,0.516,-0.19,-0.537,-0.856 (inactive),0.167,0.441,0.0283,0.425,0.622,0.717,0.291,-0.961,0.0259,0.238,-0.839,-0.158,0.0796,-0.258,0.0645,0.88
COc1ccc(CCN2C(=O)[C@@]3(c4ccc([N+](=O)[O-])cc4)CC(=O)N(C4CCCCC4)[C@@H]3c3ccc(CO)cc32)cc1,0.582,0.274,0.181,-0.0884 (inactive),0.586,0.711,-0.267,1.2,1.48,0.889,0.106,0.431,0.636,-0.574,-0.747,0.0495,-0.229,-0.33,0.341,-0.167
O=C(C1N=C(c2ccc(OCCCO)cc2)N(c2ccccc2)O1)N1CCOCC1 (stereo not given),0.298,0.56,0.538,-0.799 (inactive),1.46,1.3,0.0096,0.695,0.858,0.315,1.37,-2.11,0.677,1.29,0.335,-0.0445,0.465,-0.492,0.832,1.12
COCCOC(=O)N1C(=O)[C@@]2(c3cc(C#CC4=CCCCC4)ccc31)[C@H](C(=O)N1CCc3cc(OC)c(OC)cc3C1)[C@H]1C(=O)O[C@H](c3ccccc3)[C@H](c3ccccc3)N1[C@@H]2c1ccc(OCCO)cc1,0.563,0.0129,-0.134,0.342 (inactive),1.3,1.3,0.649,1.03,0.8,0.706,1.07,-0.44,0.744,0.526,0.269,0.048,-0.428,0.575,0.929,1.07
CCCCc1cn(C[C@H](Cc2ccccc2)NC(=O)N[C@H](CO)CCc2oc(C(C)=O)c(C(=O)OC)c2C(=O)OC)nn1,0.595,-0.164,-0.22,-0.949 (inactive),1.04,1.02,0.717,1.4,0.485,-0.0075,1.39,-0.639,1.26,0.451,-0.693,-0.0045,0.184,-0.0965,0.644,0.463
CO[C@H]1O[C@H](CO)[C@@H](OC(=O)Nc2ccc(Br)cc2)[C@H](OC(=O)c2cc3ccccc3[nH]2)[C@H]1OC(=O)c1cc2ccccc2[nH]1,1.23,0.165,0.24,-4.44 (inactive),1.19,1.28,0.408,0.579,0.0104,0.227,0.823,-3.51,-0.132,1.87,0.14,0.0775,-0.262,0.121,0.926,0.353
O=C1OCCC/C=C\[C@H]2OC34C=CCN(c5ccc6ccccc6c5)C(=O)[C@H]3N(CCCCCCO)C(=O)[C@@H]4C12 (stereo not given in full),1.35,-0.234,0.711,-1.39 (inactive),-0.873,-0.525,0.102,0.0824,-1.71,0.998,-1.45,-0.625,-0.955,-0.761,-0.384,-0.176,-0.179,-0.388,2.93,-0.182
CCC(CC)C(O)C1C=CC2C(=O)N(C)C(=O)C2N1Nc1ccccc1 (stereo not given),0.695,0.332,0.9,0.464 (inactive),0.603,0.499,0.0611,0.698,0.371,0.867,0.948,0.347,-0.054,1.44,0.463,-0.0863,0.128,1.09,1.64,1.04
COc1ccc(C(=O)Nc2cccc(CN3C(=O)[C@]4(O[C@H](CCO)[C@@H]([Si](C)(C)c5ccc(OC)cc5)[C@@H]4C)c4ccccc43)c2)cc1,1.44,0.541,0.223,1.3 (inactive),0.691,0.901,0.0077,0.742,0.331,1.26,1.28,-5.16,0.442,0.123,0.0559,0.0194,-0.133,0.6,0.603,0.805
C=C(CCCC)/C(=C/C[C@@H](OC(C)=O)c1ccccc1OCCO)c1cnc2ccccc2c1,0.561,0.149,0.12,-0.397 (inactive),0.732,0.21,-0.321,0.417,-0.0491,1.33,0.75,-2.25,0.157,-0.0416,-0.418,-0.124,-0.0977,0.369,0.44,0.157
[N-]=[N+]=NCc1ccccc1C[C@@]1(C(=O)NCC(O)CO)N=C(c2ccc(OCCCO)cc2)O[C@@H]1c1ccccc1N=[N+]=[N-] (stereo not given in full),0.991,1.03,1.38,0.561 (inactive),1.01,0.364,-0.0087,0.348,-0.504,1.2,1.39,-2.72,-0.124,2.21,1.02,0.149,0.156,2.11,2.18,0.842
C=C[C@H](COC(C)=O)N(C(=O)OC(C)(C)C)S(=O)(=O)c1ccc(Br)cc1,0.0995,1.29,0.639,0.353 (inactive),0.619,0.484,0.517,0.507,0.717,0.838,0.4,-0.757,0.467,-0.159,-0.907,0.205,0.113,-0.0185,0.395,0.397
